Pf growth 96h = inhibits malaria parasite growth, 96 h; hit rate 6.9% among 320,000; Potency, µM (series often up to 28.7 µM), without a hit: top-dose activity change, negative = inhibition, actives largely listed as inhibitors; P. falciparum luciferase reporter growth, 96 h; further: on the % scale 0 is the no-effect control and ±100 the full control effect
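Parasite growth measured via integrated firefly luciferase reporter in P. falciparum. Infected erythrocytes at 2% hematocrit, 0.05% parasitemia final were treated 96 hours at 37 C under 5% CO2, and luminescence was read.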
Pf growth 48h = P. falciparum growth inhibition at 48 hours (one generation) | Potency, µM (highest dose often 28.7 µM), inactives show at the highest dose activity change, negative = inhibition, actives largely listed as inhibitors | P. falciparum luciferase growth in erythrocytes, 48 h | AID 504832 | hit rate 5.9% among 310,000; further: on the % scale 0 is the no-effect control and ±100 the full control effect
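Here the parasites carry a stable luciferase gene and grow inside erythrocytes in Albumax-based RPMI medium with compound for one erythrocytic cycle. Activity is scored as loss of luminescent signal.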
Sm TGR inh = blocks Schistosoma mansoni thioredoxin glutathione reductase. Q962Y6. hit rate 3% among 360,000. purified TGR, DTNB reduction, TNB absorbance 405 nm. Potency, µM (top dose mostly 114 µM), without a hit: at the top dose activity change, negative = inhibition, actives largely listed as inhibitors; further: on the % scale 0 is the no-effect control and ±100 the full control effect; nearly all actives have a fitted effect of over 60% in size
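TGR 20 nM + NADPH 100 uM (dispensed conc.), cpd preinc 15 min RT; start with NADPH (500 uM addition) then DTNB (15 mM addition). Kinetic TNB absorbance, 405 nm filter. Four-parameter Hill fit across titration.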
SARS PLP yeast = blocks SARS-CoV papain-like protease in a yeast assay | S. cerevisiae expressing SARS-CoV PLpro, growth rescue | hit rate 0.19% among 330,000 | AID 485353 | Potency, µM (doses to about 32.9 µM), for inactives: top-dose activity, positive = growth rescue, usual class: activators; calls by dose curve; further: 0% is about no effect; nearly all actives have a fitted effect of over 55% in size
The depositor's hits bear a star; ? = inconclusive; / = no result given; [ ] = dose if it differs, or a comment. A selection: hits, their analogues and other compounds. The true share with any hit is near 12%. Unless noted, the call rests on the fitted dose curve; in most records, active means well fitted curve in the direction sought with a large enough effect; inconclusive means small, poorly fitted or top-dose-only effect, or another doubt; inactive means no such curve, though single readings can be large; an effect the other way counts as inactive or inconclusive. Potency means the concentration at half of the fitted maximal effect.

SMILES	Pf growth 96h	Pf growth 48h	Sm TGR inh	SARS PLP yeast
CCN(c1ccccc1)S(=O)(=O)c1ccc(C(=O)Nc2nnc(-c3ccco3)o2)cc1	?	?	?	1.9%
Cc1ccc(CCNC(=O)c2c3c(nc4ccccc24)C(=O)N(C2CCCCC2)C3)cc1	/	/	-11.3%	/
CC(=O)Nc1cccc(NC(=O)CSc2ccc(-c3ccccn3)nn2)c1	?	?	0.8%	?
Oc1cc2cc(CCN3CCN(c4nsc5ccccc45)CC3)c(Cl)cc2[nH]1	10.7µM*	13.5µM*	/	/
CCOc1ccc(CNCCCSc2nnnn2C)cc1OC	/	/	4.1%	/
COC(=O)[C@@H]1[C@@H]2C[C@H]3c4[nH]c5cc(OC)ccc5c4CCN3C[C@@H]2C[C@H](OC(=O)/C=C\c2cc(OC)c(OC)c(OC)c2)[C@H]1OC	?	5.1µM*	/	/
CCCCn1c(SCc2ccc(Cl)cc2)nc2c1c(=O)[nH]c(=O)n2C	2.5%	6.57µM*	-1.6%	-2.6%
COc1cc2c(cc1OC)C(COc1ccc3c(C)cc(=O)oc3c1)N(C(=O)c1ccccc1C)CC2 (stereo not drawn)	/	/	-8.8%	/
COc1ccc(CNC(=O)Cc2csc3nc(-c4ccc(F)cc4)cn23)cc1	/	/	2.7%	/
Cc1oc2ccc(O)c(CN3CCOCC3)c2c1C(=O)Nc1ccc(C(C)C)cc1	/	/	0.9%	/
COCCn1c(SCc2ccc(F)cc2)nc2c1c(=O)[nH]c(=O)n2C	13.1µM*	-13.2%	?	4.5%
CC(C)Cn1c(=O)c2c(nc3n2CCCN3CCc2ccccc2)n(C)c1=O	6.9%[5.75 µM]	5.22µM*	-23.4%	-5.5%
COc1ccc2cc(-c3ccsc3)ncc2c1	167.1%	159.2%	39.8µM*	-2.5%
CCn1c(C(=O)O)c(CC(=O)Nc2cccc(C(F)(F)F)c2)c2ccccc21	0.738µM*	-6.7%	-12.7%	0.1%
C[n+]1cccc2c(Br)ccc([O-])c21	2.33µM*	?	44.7µM*	-0.1%
CCn1c(/C=C/Nc2ccccc2)[n+](CC)c2ccc(Cl)cc21	8.28µM*	?	-2.9%	2.0%
O=[N+]([O-])c1ccc(N2CCCC(C(F)(F)F)C2)c2ccncc12 (stereo not drawn)	?	13.1µM*	-24.6%	-51.2%
COc1cc(C(C2=C(O)CC(C)(C)CC2=O)C2C(=O)CC(C)(C)CC2=O)cc(OC)c1OC (stereo not drawn)	?	2.3%	15.8µM*	-3.3%
COc1ccc(C(=O)N2CCNC(=O)C2)cc1S(=O)(=O)Nc1ccc(Br)cc1	-7.1%	-6.8%	-3.0%	-1.3%
C[N+](C)(C)CCOC(=O)C1(c2ccccc2)CCCC1	/	-13.8%	-22.4%	4.1%
Cc1cc(Nc2ccccc2C)nc(-n2nc(C)cc2C)n1	/	/	3.3%	/
CCN(CC)C(=O)Oc1ccccc1NC(C)=O	9.28µM*	7.8%	-20.7%	-0.9%
O=C1CN(C(=O)CC2C(=O)NCCN2Cc2ccccc2C(F)(F)F)CCN1 (stereo not drawn)	14.7%	6.0%	-32.7%	1.5%
Cc1cccc2sc(N(Cc3cccnc3)C(=O)C3CCCCC3)nc12	/	/	13.6%	/
CCN(CCNC(=O)C1CCCN(Cc2nc(-c3ccc(OC)cc3)oc2C)C1)c1ccccc1 (stereo not drawn)	-7.0%	5.22µM*	1.4%	4.4%
SMILES	Pf growth 96h	Pf growth 48h	Sm TGR inh	SARS PLP yeast
CCCn1c2ccccc2c2cnn(CC(=O)N3CCN(c4ccccc4)CC3)c(=O)c21	/	/	-1.8%	/
CCOC(=O)N1CCN(C(=O)CCC(=O)c2ccc(OCC)cc2)CC1	-9.0%	-10.4%	-1.3%	4.9%
CCOc1ccc(C(=O)CCN2CCCCC2)cc1	1.4%	5.6%	0.316µM*	11.4%
CCc1ccc(N2C(=O)Cc3c2nc(N)c(C#N)c3N)cc1	/	153.2%	1.7%	-7.3%
Cc1ccc(NC(=O)c2ccc(Cl)c(S(=O)(=O)Nc3c(C)n(C)n(-c4ccccc4)c3=O)c2)cc1Cl	?	?	-1.4%	1.3%
CCOc1ccc(C(C)=O)cc1COC(=O)C(C)N=C1NS(=O)(=O)c2ccccc21 (stereo not drawn)	-12.9%	-4.9%	20µM*	-1.7%
CC(C)C(=O)NC(c1ccccc1Cl)c1c(O)ccc2ccccc12 (stereo not drawn)	4.65µM*	9.28µM*	0.0%	0.6%
Cc1cccc(C(=O)Nc2nc3nc(-c4ccccc4)cc(=O)n3[nH]2)c1	/	/	1.3%	/
COCC(C)n1c(C)cc(C(=O)CSc2nnc(Nc3ccccc3F)s2)c1C (stereo not drawn)	0.586µM*	1.47µM*	17.8%	-9.3%
CN1/C(=C\C(=O)Nc2cccnc2)c2ccccc2CC1(C)C	5.86µM*	?	-20.0%	5.8%
CCN(C(=O)c1cn(C)c(=O)c2cc(OC)c(OC)cc12)c1cc(C)ccc1C	71.5%	9.28µM*	10.8%	0.1%
Cc1ccccc1C(=O)Nc1ccc(-c2nc3ccc(C(=O)c4ccccc4)cc3[nH]2)cc1	?	8.28µM*	3.4%	-8.0%
COc1ccc(-c2[nH]nc3c2C(c2ccc(OC(=O)N4CCOCC4)cc2)C(C#N)=C(N)O3)cc1 (stereo not drawn)	13.1µM*	0.6%	2.5%	-6.5%
Cc1ccc(Nc2nc3nonc3[nH]c2=O)cc1C	5.22µM*	45.5%	4.8%	-21.6%
CCCCC(=O)N(Cc1ccc(-c2ccccc2-c2nn[nH]n2)cc1)C(C(=O)O)C(C)C (stereo not drawn)	10.7µM*	15.1µM*	/	/
CCCCCNCC(=O)Nc1cccc(C(=O)Nc2cccc(C(F)(F)F)c2)c1	3.29µM*	4.65µM*	-0.1%	0.1%
CC(Oc1cc2oc(=O)c3c(c2cc1Cl)CCCC3)C(=O)NCc1ccccn1 (stereo not drawn)	1.7%	2.8%	18.0%	-7.3%
Cc1nc(SCC(=O)Nc2nnc(C(C)C)s2)n[nH]1	8.9%	0.0%	-0.6%	1.9%
Cc1cccc(-c2nc3scc(CCNS(=O)(=O)c4ccc(Oc5ccccc5)cc4)n3n2)c1	/	/	-2.3%	/
CCOc1ccc(Nc2nc(N)nc(CCl)n2)cc1	?	?	25.1µM*	-0.8%
CCCCc1ccc(NC(=O)Cn2cnc3c2c(=O)n(C)c(=O)n3C)cc1	/	/	-7.3%	/
CCc1ccc(-c2nc(CN3CCC(C(=O)N4CCN(c5ccccc5)CC4)CC3)c(C)o2)cc1	1.85µM*	12.4%	0.9%	1.6%
CCOc1cccc(C(=O)Nc2ccccc2C(=O)N2CCN(C)CC2)c1	4.65µM*	2.1%	0.3%	3.7%
CCOc1ccccc1NC(=O)C(C)Sc1nc2c(c(=O)[nH]1)CCCC2 (stereo not drawn)	/	/	-0.4%	/
O=C(Nc1c(C(=O)c2ccc(Cl)cc2)oc2ccccc12)c1cc(=O)c2ccccc2o1	/	/	7.6%	/

Screens deposited in PubChem by National Center for Advancing Translational Sciences (NCATS).
